Source: PubChem (National Center for Advancing Translational Sciences (NCATS))
SARS PLP yeast = qHTS of Yeast-based Assay for SARS-CoV PLP; S. cerevisiae expressing SARS-CoV PLpro, growth rescue; Potency, µM (titrated, usually from 32.9 µM), hits mostly activators; 330,000 tested, 0.19% active; calls by dose curve; note: nearly all actives have a fitted effect of over 55% in size
HCV inh = qHTS Assay for Inhibitors of Hepatitis C Virus (HCV); 340,000 tested, 3.4% active; AID 651820, 2012; Huh7.5.1 HCVcc-Cre infection, luciferase reporter, 44 h; Potency, µM (doses to about 41.8 µM), actives largely listed as inhibitors
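Antiviral activity was scored by luciferase reporter output from cells infected with HCVcc-Cre (~0.5 moi) in presence of compound, 44 h infection period, cells seeded 1,000/well 4 h prior.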
Pf growth 96h = Primary qHTS for delayed death inhibitors of the malarial parasite plastid, 96 hour incubation; P. falciparum luciferase reporter growth, 96 h; Potency, µM (highest dose often 28.7 µM), usual class: inhibitors; 320,000 tested, 6.9% active; AID 504834, 2011
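Readout is luminescence from an integrated firefly luciferase in P. falciparum. Red cells, 2% hematocrit and 0.05% parasitemia final, were cultured with compound through two parasite generations (96 hours) at 37 C, 5% CO2.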
Sm TGR block = qHTS Assay for the Inhibitors of Schistosoma Mansoni Peroxiredoxins; Schistosoma mansoni thioredoxin glutathione reductase (TGR), Q962Y6; AID 485364, 2010; 360,000 tested, 3% active; Potency, µM (series often up to 114 µM), actives largely listed as inhibitors; purified TGR, DTNB reduction, TNB absorbance 405 nm; note: nearly all actives have a fitted effect of over 60% in size
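TGR 20 nM + NADPH 100 uM (dispensed conc.), cpd preinc 15 min RT; start with NADPH (500 uM addition) then DTNB (15 mM addition). Kinetic TNB absorbance, 405 nm filter. Four-parameter Hill fit across titration.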
Pf growth 48h = Primary qHTS for delayed death inhibitors of the malarial parasite plastid, 48 hour incubation; Potency, µM (doses to about 28.7 µM), hits mostly inhibitors; AID 504832, 2011; P. falciparum luciferase growth in erythrocytes, 48 h; 310,000 tested, 5.9% active
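Here the parasites carry a stable luciferase gene and grow inside erythrocytes in Albumax-based RPMI medium with compound for one erythrocytic cycle. Activity is scored as loss of luminescent signal.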
HCMV antiviral = qHTS Assay for inhibitors of the human cytomegalovirus (HCMV); activity change, negative = inhibition, % at 57.5 µM; 410,000 tested, 4.5% active; HFF cells, HCMV-luciferase reporter, 72 h; active compounds read low; AID 1259415, 2018; in the data active = activity change below about -60%; inconclusive = no clear call, values can overlap the other calls; inactive = above about -39%
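HFF cells seeded 16 h at 37C, treated with compounds, infected with luciferase-reporter HCMV at MOI 1 PFU/cell; luciferase read at 72 h post infection, normalized to buffer-only and Salinomycin controls.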
Numbers stand for hits; – = inactive; ? = inconclusive; · = no result shown; [ ] = dose if it differs, or a comment. This is a sample that favours compounds with a hit; in the whole collection about 15% have one here. Unless noted, calls come from the whole dose curve; as a rule, active = well fitted curve in the direction sought with a large enough effect; inconclusive = small, poorly fitted or top-dose-only effect, or another doubt; inactive = no such curve, though single readings can be large; an effect the other way counts as inactive or inconclusive.

SMILES | SARS PLP yeast | HCV inh | Pf growth 96h | Sm TGR block | Pf growth 48h | HCMV antiviral
CC(C)CC(NC(=O)c1cccs1)c1nnc(SCc2ccc(Cl)c(Cl)c2)n1C (centres undefined) | – | ? | ? | – | 12µM | ?
COc1ccccc1C1(O)CCN(CC(=O)Nc2nc(-c3ccccc3)cs2)CC1 | – | 10µM | – | – | – | –
O=C(NNC1=NC2(CCCC2)Cc2ccccc21)c1ccncc1 | – | – | ? | – | – | –
NC(=S)N/N=C/c1c(O)ccc2ccccc12 | – | ? | ? | – | 4.7µM | ?
CCOc1ccc(N2C(=O)CC(N3CCN(c4ccc(F)cc4)CC3)C2=O)cc1 (centres undefined) | – | – | – | 45µM | – | –
CNC(=O)COc1ccc(Cl)c2cccnc12 | – | – | – | · | – | –
COC(=O)[C@]1(C)N[C@H](CN(C)C(C)=O)[C@@H]2C(=O)N(C)C(=O)[C@@H]21 | – | – | · | · | · | –
COc1ccc(NC(=O)CSc2nc(-c3ccco3)cc(C(F)(F)F)n2)cc1Cl | · | · | · | – | · | -69
CCCCCc1cc(=O)oc2c(C(CCN3CCCC(C)C3)c3cc(OC)c(OC)c(OC)c3)c(OC)cc(OC)c12 (centres undefined) | – | –[8.37 µM] | 0.37µM | ? | 2.6µM | ·
O=c1oc2cc(OCCO)ccc2c2c1CCCC2 | – | – | – | – | – | –
Cc1c(Nc2cc(Cl)c3nonc3c2[N+](=O)[O-])c(=O)n(-c2ccccc2)n1C | – | 3.98µM | – | – | – | –
O=C1CS/C(=N/N=C/c2ccccc2)N1Cc1ccco1 | – | ? | – | 39.8µM | – | –
Cc1cc(=O)oc2cc(OCC(=O)NCc3ccccn3)ccc12 | – | – | ? | – | ? | –
O=C1CC2(CCCC2)Oc2ccccc21 | · | – | · | · | · | –
C[C@@]12CCC=C[C@H]1[C@H](c1ccc3ccccc3c1Br)N(Cc1ccccc1)C2=O | – | ? | 10µM | – | 9.3µM | –
Cc1cc(C)cc(NC(=O)N2CCN(C)c3ncccc32)c1 | · | · | · | – | · | –
CCCCOc1cccc(C(=O)N(Cc2ccc(N(C)C)cc2)C2CCS(=O)(=O)C2)c1 (centres undefined) | · | · | · | – | · | –
CCOC(=S)SCC(=O)Nc1nccs1 | – | – | – | – | ? | –
CC(NC(=O)Nc1nnc(C(F)(F)F)s1)N1C(=O)C2C3C=CC(C3)C2C1=O (centres undefined) | – | – | – | – | – | –
COC(=O)C/C=C/[C@@H](C)[C@@H](/C=N/O[C@@H](C)c1cn([C@H](CO)Cc2ccccc2)nn1)NS(=O)(=O)c1ccc(C)cc1 | – | –[8.37 µM] | 11.7µM | – | ? | ·
Cc1cc(C)nc(Nc2nc(C(N)Cc3ccccc3)cs2)n1 (centres undefined) | · | · | · | · | · | -73
NC(=O)CSc1nnc(Cc2ccc3c(c2)OCO3)o1 | – | – | ? | · | – | –
OCCN1C2=NCCCN2c2ccccc21 | – | – | 7.4µM | – | – | –
COc1ccccc1OCCn1cc(C(=O)c2ccco2)c2ccccc21 | – | ? | ? | – | 11.7µM | –
Cc1ccc(S(=O)(=O)Nc2c(C)n(C)n(-c3ccccc3)c2=O)cc1C(=O)OC(C)C(=O)N(C)c1ccccc1 (centres undefined) | – | – | 15µM | – | – | ?
SMILES | SARS PLP yeast | HCV inh | Pf growth 96h | Sm TGR block | Pf growth 48h | HCMV antiviral
NC(=O)CC(NC(=O)Cc1cccc2ccccc12)c1ccc(NCCOc2ccccc2)c([N+](=O)[O-])c1 (centres undefined) | – | – | ? | – | ? | -68
COc1ccccc1Cn1c(=S)[nH]c2cc(C(=O)N3CCCC(C)C3)ccc2c1=O (centres undefined) | · | · | · | · | · | –
Cc1ccc(OCC(=O)OCc2cc(=O)n3nc(-c4cccs4)sc3n2)cc1C | · | · | · | – | · | –
Cc1ccc(CNC(=O)c2ccc3c(c2)N(Cc2ccccc2F)C(=O)c2ccccc2S3(=O)=O)cc1 | · | · | · | – | · | –
CCCCc1ccc(NC(=O)C(C)CC)cc1 (centres undefined) | – | – | – | – | – | –
CCc1nc2ccc(C(=O)NCCCN3CCCC3=O)cn2c1N(C)Cc1ccc(OC)cc1 | · | · | · | · | · | –
C=COC(=O)NC1CCc2cc(OC)c(OC)c(OC)c2-c2ccc(SC)c(=O)cc21 (centres undefined) | · | – | · | · | · | ?
CC1CCCN(c2sc(S(C)(=O)=O)nc2S(=O)(=O)c2ccc(Cl)cc2)C1 (centres undefined) | – | – | 13µM | – | ? | –
Cc1cccc2c1CC(C)(C)N=C2C1=C(O)CC(C)(C)CC1=O | – | – | 13µM | – | ? | –
CN(CCOc1ccc(Br)cc1)CC(O)c1ccccc1 (centres undefined) | – | – | – | – | ? | –
CCN(CC)S(=O)(=O)c1ccc(N2CCN(C)CC2)c(NC(=O)COc2ccc(F)cc2Cl)c1 | – | ? | ? | – | 10µM | –
Clc1ccc(-n2nnnc2-c2cnc3ccc(Cl)cc3c2-c2ccccc2)cc1 | – | ? | 12µM | – | 13µM | –
O=C(c1ccc(Br)o1)N1CCN(c2ccc3nnc(-c4ccccc4)n3n2)CC1 | – | – | – | ? | ? | -72
COc1ccccc1N1CCN(CC(O)c2c(C)[nH]c3ccccc23)CC1 (centres undefined) | – | – | – | 15.8µM | – | ?
COc1ccc(N(C(=O)c2cc3ccccc3oc2=O)C2C=CS(=O)(=O)C2)c(OC)c1 (centres undefined) | – | – | – | – | – | -61
Cc1cc(Cl)cc(C)c1OCCOCCNCc1ccccc1 | – | ? | 14.7µM | – | ? | –
CCc1nnc(NC(=O)CSc2nnc(-c3ccccc3NC(=O)c3ccccc3)o2)s1 | – | 11.2µM | ? | – | – | –
CC(=O)N/N=C(\C)CC(=O)NC(C)(C)C | – | – | 3.7µM | – | – | –
COc1ccc2oc(=O)c(C(=O)Nc3cccc(C(C)=O)c3)cc2c1 | – | – | – | – | – | –
COc1ccc(-n2c(COc3ccc(C)cc3)nnc2SCc2ccc(C#N)cc2)cc1 | – | 22µM | ? | – | ? | –
O=c1[nH]c2c(cc1CNCCN1CCOCC1)c(-c1cccc(F)c1)nn2-c1ccccc1 | – | · | – | – | 2.08µM | ·
NC(=O)Cn1ccc(O)c(Cc2ccc(Cl)cc2Cl)c1=O | – | – | – | – | – | –
